Results published in PubChem BioAssay.

The molecules below were run on XIP peptide (Xip251-270) binding (assay: small-molecule binders of XIP peptide, primary screen, biochemical, small-molecule microarray, fluorescence 635/667 nm, 0.1 µg/mL protein (AID 1182)). Settings: fluorescent protein binding, 635 nm, higher = more signal, called active from +8 up or from −8 down.

Composite z-score, inactive:
COC(=O)CC=C[C@@H](C)[C@@H](C=NO[C@@H](C)c1cc(-c2c(C)cc(C)cc2C)no1)NS(=O)(=O)c1ccc(C)cc1 -0.105, CON=CC[C@@H]1C=C[C@H](OC(C)=O)[C@@H](COC(C)=O)O1 0.726, COC(=O)CC=C[C@@H](C)[C@@H](C=NO[C@@H]1O[C@H](COC(C)=O)[C@@H](OC(C)=O)[C@H](OC(C)=O)[C@H]1OC(C)=O)NS(=O)(=O)c1ccc(C)cc1 -0.0076, CCOC(=O)[C@H](CC(C)C)NC(=O)CCC1CC(OC(=O)NCc2ccc3c(c2)OCO3)CC2(CCCC(COC(=O)NCC(c3ccccc3)c3ccccc3)O2)O1 (some centres not stated) 0.717, Cc1ccc(S(=O)(=O)N[C@@H]2COC(=O)[C@@H](C)COC(=O)CC=C[C@H]2C)cc1 -0.21, CC(C)(C)N1C(=O)[C@H]2[C@H]3[C@H](O)[C@H](O)CC(=NO[C@@H]4O[C@H](CO)[C@@H](O)[C@H](O)[C@H]4O)[C@H]3CC[C@H]2C1=O 0.0127, O=C1C[C@@H](O)[C@@H](O)[C@@H]2[C@@H]3C(=O)N(Cc4ccccc4)C(=O)[C@@H]3CC[C@@H]12 0.245, CC(C)=CCCC(C)=CCON=C1C[C@@H](O)[C@@H](O)[C@@H]2[C@@H]3C(=O)N(c4cccc(Oc5ccccc5)c4)C(=O)[C@@H]3CC[C@@H]12 0.188, CO[C@H]1COC(=O)[C@@H](C)COC(=O)[C@H](COCc2ccccc2)NC(=O)CC=C[C@H]1C -0.0299, C[n+]1ccc(-c2ccc(CO)cc2)cc1 0.725, CCCNC(=O)OC[C@H]1O[C@H](CCON=C(C)CCC(=O)OC[C@H]2O[C@H](c3ccccc3)C=C[C@@H]2Oc2ccc(OC)cc2)C=C[C@@H]1Oc1ccc(OC)cc1 0.146, COC(=O)[C@H](C)NC(=O)CCC1CC(OC(=O)NCc2ccc3c(c2)OCO3)CC2(CCCC(COC(=O)NCC(c3ccccc3)c3ccccc3)O2)O1 (some centres not stated) 1.93, COC(=O)[C@H](C)NC(=O)CCC1CC(OC(=O)NCc2cccc3ccccc23)CC2(CCCC(COC(=O)NCC(c3ccccc3)c3ccccc3)O2)O1 (some centres not stated) 0.519, O=C1OCCC=C1C(O)CCc1ccccc1 (configuration not stated) 0.321, COC(=O)[C@H](C)NC(=O)CCC1CC(OC(=O)NCc2ccc3c(c2)OCO3)CC2(CCCC(COC(=O)NCc3cccc(C(F)(F)F)c3)O2)O1 (some centres not stated) 0.2, CO[C@H]1COC(=O)[C@H](C)NC(=O)CC=C[C@@H](C)[C@H](OC)COC(=O)[C@@H](OCc2ccccc2)C=C[C@@H]1C -0.296, C#CCCCON=C1C[C@@H](O)[C@@H](O)[C@@H]2[C@@H]3C(=O)N(c4ccc(F)cc4F)C(=O)[C@@H]3CC[C@H]12 1.55, CCC=CCCC(OC(=O)c1ccc(Br)cc1)C1=CCCCC1=O (configuration not stated) 0.84, C[C@@H](c1ccccc1)N1C(=O)[C@H]2[C@H]3[C@H](O)[C@H](O)CC(=O)[C@H]3CC[C@H]2C1=O -0.286, CCOC(=O)[C@H](CC(C)C)NC(=O)CCC1CC(OC(=O)NCc2cccc3ccccc23)CC2(CCCC(COC(=O)NCCc3ccc(Cl)cc3)O2)O1 (some centres not stated) -0.0551, C#CCCCON=C1C[C@@H](O)[C@@H](O)[C@@H]2[C@@H]3C(=O)N(C(C)(C)C)C(=O)[C@@H]3CC[C@@H]12 -0.0287, CC(C)CON=C1C[C@@H](O)[C@@H](O)[C@@H]2[C@@H]3C(=O)N(Cc4ccc5c(c4)OCO5)C(=O)[C@@H]3CC[C@H]12 0.798, Cc1ccc(S(=O)(=O)N[C@H]2COC(=O)CC=C[C@@H](C)COC(=O)CC=C[C@@H]2C)cc1 0.172, Cc1cc2c(nc1C)CCCCN2CC(C)ON=C[C@@H](C)[C@H](OCc1ccccc1)C(C)C (some centres not stated) -0.398, C[C@@H]1CC[C@H]2C(=O)O[C@@H](COc3ccc(C(C)(C)C)cc3)CN2[C@@H]1c1ccc(Br)cc1 0.286, CCOC(=O)[C@H](CC(C)C)NC(=O)CCC1CC(OC(=O)NCc2cccc3ccccc23)CC2(CCCC(COC(=O)NCc3ccncc3)O2)O1 (some centres not stated) 1.56, C#CCCCON=C1C[C@@H](O)[C@@H](O)[C@@H]2[C@@H]3C(=O)N(Cc4ccccc4)C(=O)[C@@H]3CC[C@@H]12 -0.186
